Screens: PubChem, NMMLSC
Anthrax LF inh2 = blocks Bacillus anthracis lethal factor protease; inhibition, % at 10 µM; P15917; AID 588501; 0.12% of 360,000 active; multiplex microsphere protease cleavage assay, LF; further: plate controls were buffer without enzyme for full effect and enzyme alone for no effect
Target sequence (P15917 whole entry, looked up): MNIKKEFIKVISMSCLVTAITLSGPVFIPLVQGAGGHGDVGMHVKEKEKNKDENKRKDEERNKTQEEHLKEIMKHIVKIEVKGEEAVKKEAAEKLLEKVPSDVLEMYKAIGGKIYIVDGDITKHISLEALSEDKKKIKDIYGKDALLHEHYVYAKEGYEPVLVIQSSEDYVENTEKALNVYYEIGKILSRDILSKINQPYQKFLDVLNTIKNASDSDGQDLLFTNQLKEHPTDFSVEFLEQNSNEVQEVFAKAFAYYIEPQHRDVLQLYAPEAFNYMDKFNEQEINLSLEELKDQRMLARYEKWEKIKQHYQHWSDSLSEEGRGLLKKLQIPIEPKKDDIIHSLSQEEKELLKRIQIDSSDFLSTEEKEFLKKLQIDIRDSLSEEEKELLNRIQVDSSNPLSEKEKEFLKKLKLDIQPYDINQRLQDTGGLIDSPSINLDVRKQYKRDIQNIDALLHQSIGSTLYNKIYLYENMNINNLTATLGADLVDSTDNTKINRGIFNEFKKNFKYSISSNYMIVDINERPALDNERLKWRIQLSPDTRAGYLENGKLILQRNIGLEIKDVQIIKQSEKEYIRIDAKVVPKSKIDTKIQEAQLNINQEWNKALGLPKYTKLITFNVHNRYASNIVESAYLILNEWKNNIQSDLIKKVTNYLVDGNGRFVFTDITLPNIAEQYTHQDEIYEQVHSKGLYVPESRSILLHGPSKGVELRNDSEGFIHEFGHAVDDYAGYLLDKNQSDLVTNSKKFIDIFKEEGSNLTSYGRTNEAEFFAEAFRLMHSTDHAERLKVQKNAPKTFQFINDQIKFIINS
Bead autofluor = compound fluorescence in toxin protease inhibitor counterscreen; compound autofluorescence counterscreen, microsphere flow cytometry; active compounds read high; fluorescence intensity (no concentration beside the values); 3.1% of 360,000 active; in the data active means fluorescence intensity above about 16000; inconclusive means no clear call, values can overlap the other calls
BoNT F protease = BoNT F light chain protease inhibition; 0.22% of 360,000 active; inhibition, % at 10 µM; AID 588497; Multiplex microsphere protease cleavage assay, flow cytometry; in the data active means inhibition above about 35%, passing the limit was not always enough; inconclusive means no clear call, values can overlap the other calls; further: plate controls were buffer without enzyme for full effect and enzyme alone for no effect
BoNT-A LC inh2 = inhibitors of Botulinum neurotoxin A light chain protease. multiplex microsphere protease substrate cleavage, flow cytometry. inhibition, % at 10 µM. 0.17% of 360,000 active. AID 588499; further: plate controls were buffer without enzyme for full effect and enzyme alone for no effect
* = called active by the depositor; ? = inconclusive. Shown are actives, neighbours in structure and some others; about 3.5% of the full set was active somewhere. Unless noted, no stated cut-off is given here; in the data, active means inhibition above about 30%; inconclusive means no clear call, values can overlap the other calls; inactive means below that.

SMILES | Anthrax LF inh2 | Bead autofluor | BoNT F protease | BoNT-A LC inh2
COCCn1c(SCC(=O)NCCc2ccccc2)nnc1-c1ccco1 | -1 | 17231* | -3 | -3
CCOC(=O)/C(C#N)=C1/C=C(C)NC(c2ccccc2O)=N1 | -4 | 10689 | 3 | 1
CCCOc1cc(N(CC)CC)ccc1/C=C(/C#N)c1nc2ccc(C)cc2[nH]1 | 2 | 23823* | 45* | 3
CC[C@@H]1CCC[C@@H](O)[C@@H](C)C(=O)O[C@H](C)[C@@H](C)C/C=C(C)/C(OC)=C\C(=O)N(C)C([C@@H](C)CC)C(=O)N(C)[C@@H](C(C)C)C(=O)N(C)[C@@H](COC)C(=O)N2CCC[C@H]2C(=O)N(C)[C@@H](C(C)C)C(=O)N2CCC[C@H]2C(=O)O1 (stereo partly drawn) | -4 | 5610 | 5 | 1
OCC[C@H]1C[C@@H](O)[C@H](O)[C@@]2(OCc3ccccc32)O1 | 1 | 2980 | -2 | 0
CCn1ncc(C2=NOC(C(=O)NCCc3ccccc3)C2)c1C (stereo not drawn) | 0 | 9809 | 0 | 0
CN(C)c1ccnc(SCc2ccccc2Cl)c1C#N | -2 | 22367* | -10 | -6
CC(C)N1CC(C(=O)Nc2cc(Cl)cc(Cl)c2)CC1=O (stereo not drawn) | 9 | 4255 | ? | -4
O=C(CSCCc1ccccn1)Nc1ccc(Br)cn1 | 0 | 23013* | -1 | 0
COC(=O)CCS(=O)(=O)c1nc(-c2ccccc2)cc(C(F)(F)F)n1 | -1 | 21982* | 2 | 2
O=C(O)CCCN1C(=O)/C(=C/c2ccc(-c3nc4ccccc4s3)o2)SC1=S | 40* | 2489 | 1 | 30*
COc1ccc(CNc2oc(C)nc2C#N)cc1 | 1 | 20862* | -4 | ?
O=[N+]([O-])c1cc(C(F)(F)F)ccc1N1CCC(O)CC1 | -7 | 4280 | -5 | 0
Cc1sc2ncn(CC(=O)NCCCC(=O)N3CCCCC3)c(=O)c2c1C | 2 | 6046 | 1 | 0
CCn1c(SCC(=O)Nc2nc(C)cs2)nnc1C(NC(=O)c1ccccc1Cl)C(C)C (stereo not drawn) | -2 | 2432 | -6 | -1
Cn1cnnc1SCC(=O)NCCC(c1ccccc1)c1ccccc1 | -1 | 2429 | -8 | 0
Clc1ccc(-c2nsc(N3CCOCC3)n2)c(Cl)c1 | 3 | 4915 | 1 | 1
CC1CN(C(C)C)C(=S)NC1=O (stereo not drawn) | 1 | 3728 | -5 | 0
COc1cccc(C(=O)Nc2nnc(SCC(=O)Nc3ccc(NC(C)=O)cc3)s2)c1 | 0 | 6087 | -8 | 1
O=S(=O)(c1ccc(Cl)cc1Br)N1CCCCC1 | 1 | 20568* | -7 | -2
Cc1c(C(=O)Nc2nnc(C(F)(F)F)s2)oc2ccccc12 | 1 | 23455* | -2 | -4
Cc1ccc(NC(=O)CN(C)C2CCCCC2)cc1Cl | -14 | 3880 | ? | -2
Cc1ccc(NC(=O)CSc2nnc(-c3ccncc3)n2C)cc1C | -3 | 20661* | -6 | ?
Cc1ccc(CSc2ncnc3c2cnn3Cc2ccccc2)cc1C | -5 | 21383* | 5 | 3
COc1ccc(C(=O)Nc2ccc(-c3cn4ccsc4n3)cc2)cc1S(=O)(=O)N1CCOCC1 | -10 | 20320* | 4 | ?
SMILES | Anthrax LF inh2 | Bead autofluor | BoNT F protease | BoNT-A LC inh2
COc1cccc2c1cc1c(=O)n(CC(=O)NCCCN3CCN(C)CC3)nc(C)n12 | -3 | 4532 | 3 | -1
O=C(CCSc1nnc(-c2ccccc2)o1)N1CCOCC1 | -2 | 1978 | -16 | 0
CCC(=O)Nc1cc(C(=O)OCC(=O)c2ccccc2Cl)ccc1C | -2 | 20188* | -4 | -1
O=C(Nc1ccccc1[N+](=O)[O-])c1cccc(N2C(=O)CCC2=O)c1 | -5 | 5213 | -12 | -6
CN(C)S(=O)(=O)c1cccc(NC(=O)CN2C(=O)NC3(CCc4ccccc4C3)C2=O)c1 (stereo not drawn) | -9 | 3715 | 6 | 0
CC(C(=O)c1ccc(Cl)cc1Cl)n1cncn1 (stereo not drawn) | -4 | 4175 | 2 | 0
CCCc1cc(=O)[nH]c(SCC(=O)Nc2cc(S(=O)(=O)N3CCOCC3)ccc2Cl)n1 | -4 | 3038 | -5 | 0
Cc1ccc(C)c(S(=O)(=O)NCc2ccc(C(=O)N3CCN(C)CC3)cc2)c1 | -1 | 16472* | 0 | ?
CC(C)(C)c1ccc(-c2nc(C#N)c(NCc3cccnc3)o2)cc1 | -3 | 17505* | -8 | -3
CSc1ccccc1C(=O)NC1CCCCCC1 | 1 | 20204* | 1 | 1
CCCSC1=C(C#N)C(c2ccc(Cl)cc2Cl)CC(=O)N1 (stereo not drawn) | -1 | 24553* | -5 | -3
CCN1C(=O)c2ccc(-c3nc4ccccc4c(=O)o3)cc2C1=O | 0 | 5692 | 2 | 0
C(=C\c1ccccc1)/C=N/n1cnnc1 | -1 | 24268* | -3 | -1
FC(F)(F)c1cccc(N2CCN(Cc3ccoc3)CC2)c1 | -5 | 10628 | 2 | 0
CCOc1ccc(Nc2nc3c(c(=O)[nH]2)CCC3)cc1 | 0 | 16524* | 4 | 0
COCCNC(=O)CSc1nc2ccccc2c(=O)n1-c1cccc(OC)c1 | 0 | 21564* | -6 | -4
CCOC(=O)NC(Nc1nnc(C)s1)(C(=O)OCC)C(F)(F)F (stereo not drawn) | -4 | 3871 | -2 | 0
O=C(NCc1cccc(Cl)c1)c1ccc2c(c1)OCO2 | 1 | 21016* | 0 | ?
O=C(CCc1ccccc1)NNC(=O)COc1ccccc1 | -2 | 24872* | -4 | ?
Cc1cc(-n2c(C)cc(C(=O)COc3ccc(F)c(F)c3)c2C)no1 | -2 | 2972 | 4 | 0
CCOC(=O)/C(=N\Nc1cccc(C(F)(F)F)c1)N1CCOCC1 | -3 | 4396 | -1 | 0
CC(C)(C)Nc1nc(SCc2ccccc2)nc(N2CCOCC2)n1 | -5 | 23358* | -7 | ?
O=C(Nc1ccc2c(c1)OCO2)N1CCN(c2ccccc2)CC1 | 0 | 2161 | -5 | -1
Cc1cc(=O)n2nc(N3CCCC3C(=O)Nc3cccc(Cl)c3C)sc2n1 (stereo not drawn) | -5 | 20778* | 19 | -3
CCN(C(=O)COc1cc(=O)n(CC)c2ccccc12)c1cccc(Cl)c1 | -2 | 20694* | -2 | -1
SMILES | Anthrax LF inh2 | Bead autofluor | BoNT F protease | BoNT-A LC inh2
COC(=O)c1ccccc1NC(=S)NC(=O)CC(C)C | -1 | 22351* | 1 | 2
COc1ccc(-c2ccc3c(c2)C2CC3CCN2C(=O)C(C)(C)C)cc1 (stereo not drawn) | 6 | 3793 | -2 | 0
Cc1ccccc1OC1(C)CCN(Cc2ccc(-c3ccccn3)cc2)C1 (stereo not drawn) | 2 | 3961 | -5 | 0
O=C(c1ccc(Br)o1)N(Cc1ccccc1)c1ccccn1 | -1 | 19550* | 6 | ?
CCOC(=O)c1[nH]c(C)c(/C(O)=C2\C(=O)C(=O)N(CCN(C)C)C2c2ccc(C)o2)c1C (stereo not drawn) | -1 | 21142* | -3 | -4
COc1ccc(N2CCN(C(=O)CCc3nnc4ccc(N5CCOCC5)nn34)CC2)cc1 | -3 | 4590 | 1 | 0
COc1ccc(CN2C(=O)CCC2(C)C(=O)NC2CCCCCC2)cc1 (stereo not drawn) | -3 | 23241* | 1 | -2
O=C(CCCCCn1c(=S)[nH]c2ccc(N3CCOCC3)cc2c1=O)NCc1ccc(Cl)cc1 | -3 | 3773 | -2 | 1
